From PubChem
BAZ2B inh: qHTS Assay for Inhibitors of BAZ2B; Bromodomain adjacent to zinc finger domain protein 2B (Homo sapiens), Q9UIF8; AlphaScreen BAZ2B-H3K14Ac peptide displacement; Potency, µM (top dose mostly 114 µM), most hits filed as inhibitors; 360,000 tested, 4.4% active; AID 504333, 2011; note: nearly all actives have a fitted effect of over 60% in size
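BAZ2B 50 nM plus b-H3(5-23)K14Ac 50 nM, PBS pH 7.4/0.01% Tween-20, 30 min RT; compound added (max 110 uM), 30 min RT; streptavidin donor/Ni-chelate acceptor beads 10 ug/mL final, 20 min dark; AlphaScreen read.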
L3MBTL1 block: qHTS Assay for the Inhibitors of L3MBTL1 | AlphaScreen L3MBTL1–H3K9me1 peptide binding | 230,000 tested, 0.66% active | Lethal(3)malignant brain tumor-like protein 1 (Homo sapiens), Q9Y468 | Potency, µM (top dose mostly 57.1 µM), actives largely listed as inhibitors; note: nearly all actives have a fitted effect of over 60% in size
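First, the protein-peptide complex forms for 30 min at room temperature (L3MBTL1 50 nM, biotinylated H3K9me1 peptide 75 nM). Next, compounds are pin-transferred and incubated 30 min. Finally, AlphaScreen beads are added and read after 30 min.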
G9a block: qHTS Assay for Inhibitors of Histone Lysine Methyltransferase G9a. 350,000 tested, 8.8% active. Potency, µM (series often up to 102 µM), actives largely listed as inhibitors. G9a H3K9 monomethylation, AlphaScreen, 2 h; note: nearly all actives have a fitted effect of over 75% in size
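Quantitative HTS format: methyltransferase activity on a biotin-tagged H3K9 peptide is measured by AlphaScreen, using a rabbit anti-monomethyl-H3K9 antibody with streptavidin donor and anti-IgG acceptor beads. Final levels are 20 nM enzyme, 500 nM peptide, 20 uM SAM; 2 h RT.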
JMJD2A Tudor inh: qHTS Assay for Inhibitors of JMJD2A-Tudor Domain; Lysine-specific demethylase 4A (Homo sapiens), O75164; AlphaScreen JMJD2A-Tudor / H3K4me3 peptide binding; Potency, µM (titrated, usually from 114 µM), usual class: inhibitors; 390,000 tested, 4.4% active; note: nearly all actives have a fitted effect of over 50% in size
PI5P4K alpha inh: qHTS for Inhibitors of phosphatidylinositol 5-phosphate 4-kinase (PI5P4K). max response, %. 330,000 tested, 1.2% active. Phosphatidylinositol 5-phosphate 4-kinase type-2 alpha (Homo sapiens), P48426. PI5P4Kalpha enzyme, ADP-Glo luminescence, 60 min; active compounds read low; active = max response of -50% or lower; inconclusive = between -30% and -50%; inactive = -30% or higher; note: value at the top dose of about 77 µM
Target sequence (P48426 whole entry, looked up): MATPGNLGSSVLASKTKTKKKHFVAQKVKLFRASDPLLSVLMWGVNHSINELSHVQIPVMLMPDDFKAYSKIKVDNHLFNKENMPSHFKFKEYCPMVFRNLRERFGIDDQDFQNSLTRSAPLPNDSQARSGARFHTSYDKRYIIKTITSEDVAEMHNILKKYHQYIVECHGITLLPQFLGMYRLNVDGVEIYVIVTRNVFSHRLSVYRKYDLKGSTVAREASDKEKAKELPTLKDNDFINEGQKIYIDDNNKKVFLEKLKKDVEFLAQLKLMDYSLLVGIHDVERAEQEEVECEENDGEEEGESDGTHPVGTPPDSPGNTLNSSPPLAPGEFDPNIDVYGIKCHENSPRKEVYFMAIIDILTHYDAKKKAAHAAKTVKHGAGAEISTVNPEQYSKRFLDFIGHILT
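Controls without substrate or without enzyme flank wells where PI5P4Kalpha converts substrate using 5 microM ATP (final). Incubation lasts 60 minutes at room temperature; ADP formed is read by ADP-Glo luminescence.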
HP1b binding inh: HTS for Inhibitors of HP1-beta Chromodomain Interactions with Methylated Histone Tails | AID 540317, 2011 | Potency, µM (series often up to 114 µM), hits mostly inhibitors | 390,000 tested, 0.56% active | AlphaScreen HP1-beta / biotin-H3K9me3 peptide binding; note: nearly all actives have a fitted effect of over 70% in size
Target sequence (P83916 whole entry, looked up): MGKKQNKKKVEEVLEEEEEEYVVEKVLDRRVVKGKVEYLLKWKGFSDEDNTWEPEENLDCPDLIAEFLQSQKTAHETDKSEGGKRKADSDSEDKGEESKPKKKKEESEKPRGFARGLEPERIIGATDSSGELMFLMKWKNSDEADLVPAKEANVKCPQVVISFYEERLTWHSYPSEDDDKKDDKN
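HP1-beta protein (50 nM final) preincubated 30 min at room temperature with biotinylated H3(1-18)K9me3 peptide (50 nM) in PBS pH 7.4, 0.01% Tween-20, then compound added for 30 min. AlphaScreen streptavidin donor/nickel chelate acceptor beads (10 ug/mL final), 30 min dark, luminescence read.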
Numbers stand for hits; . = inactive; ? = inconclusive; / = no result given; [ ] = another dose, or the depositor's remark. Compounds with a hit are over-represented: about 11% of the library has one in this group of screens. Unless noted, calls come from the whole dose curve; as a rule, active = well fitted inhibition curve with a large enough effect; inconclusive = small, poorly fitted or top-dose-only effect; inactive = no such curve, though single readings can be large or run the other way.

SMILES	BAZ2B inh	L3MBTL1 block	G9a block	JMJD2A Tudor inh	PI5P4K alpha inh	HP1b binding inh
COc1ccc(NC(=S)NCCc2c[nH]c3ccc(OC)cc23)c(OC)c1	44.7µM	.	/	?	/	.
CCOC(=O)c1sc(S(C)(=O)=O)c2c1CCc1conc1-2	.	.	56µM	.	.	.
CN1CCN(C(=S)NC(=O)c2ccco2)CC1	?	.	50µM	16µM	.	.
O=C(O)c1cnccn1	45µM	.	8.9µM	25µM	.	?
COc1ccc(CN(C)CC(=O)Nc2cccc3ccccc23)cc1F	.	/	.	.	.	.
O=S(=O)(NCCc1csc2nc(-c3ccc(Cl)cc3)nn12)c1ccc2c(c1)OCCO2	.	/	.	.	/	.
CCC12CN3CC(CC)(CN(C1)C3c1c[nH]c3ccccc13)C2=O (configuration not stated)	?	/	.	.	/	.
CCn1nc(-c2ccccc2)c(-c2ccccc2)c(C(=O)Nc2nc(C)c(C(C)=O)s2)c1=O	.	/	?	.	/	.
CCOc1ccccc1Nc1sc(C(=O)c2ccc(Cl)cc2)c(N)c1S(=O)(=O)c1ccccc1	.	/	.	.	/	.
CN(C)c1ccc(S(=O)(=O)NCC(=O)N2CCN(S(=O)(=O)c3cccc(F)c3)CC2)cc1[N+](=O)[O-]	/	/	/	.	.	.
O=C(N/N=C/c1cc(Cl)cc([N+](=O)[O-])c1O)c1ccc2c(c1)OCO2	35µM	.	?	79µM	.	.
S=C(Nc1ccc(Oc2ccccc2)cc1)N(CCCN1CCOCC1)Cc1ccccn1	?	?	31.6µM	.	.	.
Cc1cc(C)cc(OCC(=O)N2N=C(C(F)(F)F)CC2(O)C(C)(C)C)c1 (configuration not stated)	.	.	1.58µM	.	.	.
Cc1ccc(-n2c(=O)c3cccnc3n2CC(=O)Nc2ccc(Br)cc2)cc1C	.	/	.	.	/	.
CN1CCN(c2ccc(S(=O)(=O)N3CCCCC3)cn2)CC1	.	/	.	.	.	.
Cc1cc(=O)[nH]c(N/N=C/c2ccco2)n1	.	/	.[2.33 µM]	.	.	.
CCOc1ccc(CNC(=O)c2cccc(NC(=O)C3=C(C)OCCS3)c2)cc1	50.1µM	/	?	.	.	.
CCOc1ccc(NC(=O)C2CCN(c3nnc(-n4c(C)ccc4C)s3)CC2)cc1	.	/	.	.	/	.
CCC(=O)NC(=S)NNC(=O)c1ccc(NC(=O)c2ccccc2)cc1	.	/	7.1µM	?	?	.
CN(Cc1ccccc1)/C(=N/O)c1cccc(Cl)c1	.	/	.	.	.	.
COC(=O)c1ccccc1NC(=O)c1ccc2nccnc2c1	?	.	.	?	?	.
COCC(C)n1c(SCC(=O)c2cc(C)n(C)c2C)nc2ccccc2c1=O (configuration not stated)	50µM	.	40µM	?	.	.
COCCNC(=O)C1CCN(Cc2cccc(OCc3ccccc3)c2)CC1	?	.[2.29 µM]	.[0.501 µM]	0.79µM	.	?
CN1/C(=N\O)c2cccc3cccc1c23	.	.	32µM	.	.	.
O=C(Oc1cccc(C(=S)N2CCOCC2)c1)c1cc([N+](=O)[O-])cc([N+](=O)[O-])c1	?	.	35µM	?	.	.
SMILES	BAZ2B inh	L3MBTL1 block	G9a block	JMJD2A Tudor inh	PI5P4K alpha inh	HP1b binding inh
COC(=O)c1cc(C(=O)c2c(C)cc3ccccn23)cc([N+](=O)[O-])c1	?	/	31.6µM	44.7µM	.	?
COc1ccc(-c2nc(SCC(=O)Nc3ccc4c(c3)OCO4)c(-c3ccc(OC)cc3)[nH]2)cc1	79µM	/	13µM	?	/	.
COC(=O)[C@@]1(Cc2ccc(F)cc2)[C@H]2c3cc(C(=O)N4CCCC4)n(CCCNc4ncc(C(F)(F)F)cc4Cl)c3C[C@H]2CN1C(=O)c1ccccc1	.	.	32µM	?	.	.
COc1cccc(/C=N/NC(=O)C(=O)N2CCCC2)c1O	16µM	22µM	?	79µM	/	.
Cc1ccccc1N1C(=O)c2ccccc2N2C(=O)c3ccccc3C12 (configuration not stated)	.	/	?	.	.	.
CC(=O)OCC1=C(C(=O)O)N2C(=O)[C@@H](NC(=O)Cc3ccccc3)[C@H]2SC1	/	/	/	?	.	.
CCOC(=O)c1c(C)[nH]c(C)c1S(=O)(=O)NCC(=O)Nc1cccc(C#N)c1	.	/	.	.	/	.
CCN1CCCC1CNCc1ccc(OCc2ccc(Cl)nc2)c(OC)c1 (configuration not stated)	.	.	?	.	.	.
COc1ccc(-n2c(CCc3ccccc3)nnc2SCC(=O)c2ccc(Cl)cc2)cc1	.	.	?	.	.	.
Cc1cc(=O)n2[nH]c(-c3ccco3)nc2n1	.	/	.	.	/	.
COc1ccc(C(=O)Nc2cccnc2Cl)cc1OC	?	.	.	.	.	.
COC(=O)C1=C(C(=O)OC)SC(=C2C(=S)C(C)(C)N(C(=O)C3CC3)c3ccccc32)S1	8.9µM	/	1.6µM	6.3µM	/	7.1µM
CC1(C)Cc2c(ccc3ccccc23)C(=O)N1	.	.	.[12.7 µM]	.	.	.
O=C(NCCc1nc2ccccc2n1CCOc1cccc2ccccc12)C1CCCCC1	/	/	/	.	/	.
O=C(CNc1ccccc1)c1ccc([N+](=O)[O-])cc1	?	.	4.5µM	.	.	.
N#Cc1c(C(F)(F)F)cc(=O)n2c1[nH]c1ccccc12	.	.	.	.	.	.
Cc1occc1C(=O)Nc1ccccc1NC(=O)c1ccoc1C	/	/	/	89.1µM	?	.
CCOc1ccc(NC(=O)c2ccc(NC(=O)CCS(=O)(=O)c3cccs3)cc2)cc1	.	/	.	.	/	.
COCCn1c(C)cc(O)c(C(c2ccc(OC)cc2)N2CCCCC2)c1=O (configuration not stated)	.	/	.	.	/	.
CC1(C)CC(NC(=O)c2ccc(-c3ccc([N+](=O)[O-])cc3)o2)CC(C)(C)N1	.	/	44.7µM	.	.	.
COc1ccccc1N1C(=O)c2cccnc2C1=O	?	.	.	.	.	.
CCOc1cc(/C=N/O)ccc1OCc1ccc(F)cc1	.	.	.	28µM	.	?
COc1ccc(-c2nc(-c3ccccc3)c(-c3ccc(O)cc3)[nH]2)cc1	35µM	/	?	28µM	/	?
Cc1cc(OCCn2ccnc2)cc(C(C)C)c1	28µM	.	11µM	0.79µM	.	22µM
COc1ccc2c(CCNC(=O)c3ccco3)c[nH]c2c1	.	.	.	.	.	.
